Screens as filed in PubChem BioAssay.
Spn DPM-DC inh: inhibitors of Streptococcus pneumoniae diphosphomevalonate decarboxylase; purified DPM-DC, PK/LDH coupled NADH fluorescence; calls only at 10 µM; 65,000 tested, 0.49% active; AID 556;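 active = the 320 compounds with the highest percent inhibition in the single-dose primary screen, excluding strongly autofluorescent ones, cut at about 32% in these data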;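 also: kinetic rate of NADH fluorescence loss reporting ADP formed by the decarboxylase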
Spn PMK inh: blocks S. pneumoniae phosphomevalonate kinase | purified PMK, PK/LDH-coupled NADH absorbance 340 nm | inhibition, % at 10 µM | 65,000 tested, 0.49% active;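 active = top-ranked compounds by inhibition in the single 10 µM screen, taking a fixed number of the strongest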;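 also: 0% = full reaction with DMSO carrier and 100% = background rate without enzyme reaction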
MK inhibit: blocks S. pneumoniae mevalonate kinase | purified MK, PK/LDH-coupled NADH absorbance 340 nm | inhibition, % at 10 µM | 65,000 tested, 0.48% active;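 active = ranked among the strongest by inhibition in the single 10 µM screen, a fixed top-ranked set picked for dose follow-up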
NADH coupling: inhibition of NAD/NADH coupling enzymes, library profiling | coupled PK/LDH NADH assays, four targets | IC50, µM (titrated, usually from 10 µM), without a hit: top-dose inhibition | 65,000 tested, 0.02% active;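 active = single-dose screening hits from any of four coupled enzyme assays that gave an IC50 when retested across doses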;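 also: the DPM-DC format reads NADH fluorescence rather than 340 nm absorbance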
Abs 340nm: compounds absorbing at 340 nm; compound absorbance at 340 nm, fold over control; AID 708; 65,000 tested, under 10 active; fold change at 10 µM;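 active = at 10 µM dose, initial 340 nm absorbance at least 2 fold that of control wells; inactive = change under 2 fold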;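 also: initial absorbance extrapolated from kinetic A340 decline of NADH oxidation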
Autofluor 339: intrinsic fluorescence of library compounds, ex339/em460 – biochemical, MLSMR library, data from DPM-DC assay, artefact control, profiling panel; compound autofluorescence, ex339/em460 nm, NADH buffer; hits give high values; 1 = no-compound wells, NADH background; fluorescence fold increase at 10 µM; 65,000 tested, 5.5% active; AID 709;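 active = at 10 µM, mean starting fluorescence two-fold or more over control wells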;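 also: signal is the first read of a kinetic run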
* marks the source's active call; other numbers are inactive results; i = inactive; / = not tested or not shown; + = active, no number. This is a sample that favours compounds with a hit; in the whole collection about 6.5% have one here.

SMILES	Spn DPM-DC inh	Spn PMK inh	MK inhibit	NADH coupling	Abs 340nm	Autofluor 339
COc1ccc2c(c1)c(C(=O)CNc1nc(C)cs1)c(C)n2C	i	27.0*	0.0	9.0%	1.07	1.2
Cc1cccc(-n2c(N)c(C(=O)NCCN3CCOCC3)c3nc4ccccc4nc32)c1	/	10.0	0.0	5.0%	1.09	5.07*
N=c1oc2ccccc2cc1-c1nc2ccccc2c(=O)[nH]1	i	18.0	4.0	8.0%	1.07	1.15
COc1ccccc1NC(=O)C1=C(C)NC2=C(C(=O)CCC2)C1c1ccc2c(c1)OCO2 (stereo unspecified)	+	7.0	0.0	13.0%	1.07	2.48*
O=C1c2ccc(-c3nc4ccccc4o3)cc2C(=O)N1Cc1cccnc1	/	0.0	2.0	1.0%	1.07	2.11*
O=C(c1ccco1)N1CCN(Cc2ccccc2C(F)(F)F)CC1	i	0.0	48.0*	16.0%	1	1.08
COc1ccc(-c2cc(-c3ccccc3)n3ncnc3n2)cc1	/	0.0	3.0	2.0%	1.06	2.4*
CCCCc1cc2c(c(NC(C)=O)n1)c(=O)oc1ccccc12	i	10.0	4.0	4.0%	1.02	1.57
COc1cc2c(cc1OC)CN(Cc1ccc(OC)c(C)c1OC)CC2	i	0.0	46.0*	15.0%	1.1	1.09
CC(OC(=O)c1ccco1)C(=O)NCc1cccs1 (stereo unspecified)	i	7.0	3.0	1.0%	1.01	1.02
Cc1nc2c(c(=O)n1CC1CCCO1)c1nc3ccccc3nc1n2CC(C)C (stereo unspecified)	i	0.0	13.0	5.0%	0.98	1.45
CCCCCC(=O)OC(CN1CCCCC1)CN1CCCC1=O (stereo unspecified)	i	15.0	7.0	7.0%	0.99	1.05
O=C1c2ccccc2NC2(CCCCC2)N1c1ccc(O)cc1	/	9.0	9.0	9.0%	1.09	3.74*
CCC(C)[C@@H](C(=O)Nc1ccc(OC)c(OC)c1)N1Cc2ccccc2C1=O (stereo partly specified)	i	13.0	1.0	6.0%	1.04	1.02
COc1ccc(NC(=O)c2ccccc2NC(=O)C2CCCO2)cc1 (stereo unspecified)	i	2.0	2.0	1.0%	1.04	1.08
CCOc1nc(-c2ccccc2)ccc1-c1noc(COc2ccccc2)n1	i	8.0	0.0	3.0%	1.1	2.87*
COc1ccc(NC(=O)C2CCCN2C(=O)OCc2ccccc2)c(OC)c1 (stereo unspecified)	i	18.0	0.0	6.0%	0.99	1.09
CCCOc1ccc(-c2nnc(-c3ccco3)o2)cc1	i	5.0	15.0	7.0%	1.01	2.19*
CC(C)c1nc(N2CCOCC2)c(C#N)c2c1CCC2	i	3.0	8.0	5.0%	1.03	2.03*
COc1ccc2[nH]c(=O)c(CNC3CCCCC3)cc2c1	/	7.0	7.0	3.0%	1	2.69*
CC(C)c1cc(NCCCN2CCOCC2)n2c(nc3ccccc32)c1C#N	/	0.0	0.0	0.0%	1.08	2.3*
CCc1nc(NC2CCCCC2)c(C#N)c2c1COC(C)(C)C2	i	7.0	4.0	4.0%	1.03	1.84
CCNc1ccc2c(Cl)cc(=O)oc2c1	/	0.0	i	1.0%	1.02	2.94*
COc1ccc(OC)c(C2C3CN(C(C)C)CC=C3C(C#N)=C(N)C2(C#N)C#N)c1 (stereo unspecified)	i	6.0	12.0	6.0%	0.99	1.46
Cn1cnnc1SCc1ccc(-c2ccc(Br)cc2)o1	i	16.0	5.0	7.0%	0.98	1.04
COc1ccc(NC(=O)NCCCN2CCCC2=O)cc1	i	19.0	11.0	12.0%	0.99	1.07
C=CCOc1ccc(C2c3c(oc4ccccc4c3=O)C(=O)N2c2ccccn2)cc1OCC (stereo unspecified)	i	15.0	5.0	7.0%	1.11	1.08
O=C(Nc1ccc(N2CCN(Cc3ccccc3Cl)CC2)cc1)c1cccnc1	i	4.0	6.0	3.0%	1	1.04
COc1ccc(-c2c3c(=O)n(C)c(=O)n(C)c3cn2-c2ccccc2)cc1	/	16.0	8.0	12.0%	1.02	3.82*
COC(=O)C1=C(C)NC2=C(C(=O)CCC2)C1c1cccs1 (stereo unspecified)	i	4.0	3.0	7.0%	1.06	1.55
